Laboratory results reported in PubChem BioAssay (Tox21).
Records with an inconclusive call do not appear. Calls of active or inactive are those of the source. Calls follow the shape of the full dose curve.

What was measured:
[1] = target: Acetylcholinesterase (Homo sapiens) (UniProt P22303); assay: Acetylcholinesterase (AChE) small molecule antagonists: colormetric cell-based qHTS assay (AID 1347395); conditions: SH-SY5Y cells AChE activity, colorimetric (Ellman); series mostly up to 115 µM; also: nearly all actives have a fitted effect of over 30% in size
Acetylcholinesterase (Homo sapiens), sequence (P22303 whole entry, looked up): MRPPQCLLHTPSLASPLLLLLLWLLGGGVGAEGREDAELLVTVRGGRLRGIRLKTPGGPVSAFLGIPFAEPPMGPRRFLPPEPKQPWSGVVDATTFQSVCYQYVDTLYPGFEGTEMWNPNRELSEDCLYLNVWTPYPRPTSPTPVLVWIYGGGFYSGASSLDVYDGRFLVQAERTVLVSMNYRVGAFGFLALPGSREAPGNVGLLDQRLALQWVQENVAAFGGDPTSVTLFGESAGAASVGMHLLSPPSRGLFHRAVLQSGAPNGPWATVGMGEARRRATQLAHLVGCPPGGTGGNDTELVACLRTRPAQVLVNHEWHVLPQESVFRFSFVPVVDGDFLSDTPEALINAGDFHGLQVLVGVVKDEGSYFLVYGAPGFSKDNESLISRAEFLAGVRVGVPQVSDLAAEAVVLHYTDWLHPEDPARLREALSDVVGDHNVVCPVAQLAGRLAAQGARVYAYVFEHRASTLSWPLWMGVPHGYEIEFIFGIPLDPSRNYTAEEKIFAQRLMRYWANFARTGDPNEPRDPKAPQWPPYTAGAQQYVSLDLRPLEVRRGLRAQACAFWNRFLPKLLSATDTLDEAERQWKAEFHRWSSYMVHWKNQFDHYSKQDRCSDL
How it was run: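 SH-SY5Y cells; cpd 30 min 37 C; + DTNB/acetylthiocholine, 90 min 37 C; colorimetric thiocholine read; qHTS.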

[2] = target: Acetylcholinesterase (Homo sapiens) (UniProt P22303); assay: Acetylcholinesterase (AChE) small molecule antagonists: enzyme-based qHTS assay (AID 1347397); conditions: Potency: AChE enzyme activity inhibition; outcome: AChE enzyme activity inhibition; series mostly up to 115 µM; also: nearly all actives have a fitted effect of over 55% in size
How it was run: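 Colorimetric DTNB readout of acetylthiocholine hydrolysis, 10 min at room temperature, after 30 min room-temperature exposure of 50 mU/mL recombinant human enzyme to compound; DMSO vehicle control.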

[3] = target: Acetylcholinesterase (Homo sapiens) (UniProt P22303); assay: Acetylcholinesterase (AChE) small molecule antagonists: fluorescence cell-based qHTS assay (AID 1347398); conditions: SH-SY5Y cells; Potency: AChE activity; outcome: AChE activity; series mostly up to 115 µM; also: nearly all actives have a fitted effect of over 50% in size
How it was run: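 Cellular AChE activity read as thiocholine from acetylthiocholine hydrolysis, detected by Thiolite Green fluorescence at 490/520 nm after 40 min at room temperature. Compounds were pre-incubated 30 min at 37 C on adherent SH-SY5Y cells.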

[4] = target: Acetylcholinesterase (Homo sapiens) (UniProt P22303); assay: Acetylcholinesterase (AChE) small molecule antagonists: enzyme-based qHTS assay with human liver microsomes (AID 1347399); conditions: Potency: qHTS inhibition; outcome: qHTS inhibition; series mostly up to 115 µM; also: nearly all actives have a fitted effect of over 60% in size
How it was run: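 Recombinant human AChE (50 mU/mL in the enzyme mix) and human liver microsomes (0.25 mg/mL final) were preincubated with compound and NADPH (0.25 mg/mL final) for 30 min at 37 C. Acetylthiocholine/DTNB was then added; thiocholine was read colorimetrically after 10 min at room temperature.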
% is scaled to controls: 0 for no effect and ±100 for the full control effect.

CN(C)c1ccc(C=O)cc1
inactive: Potency [1] | Potency [2] | Potency [3] | Potency [4]

COC(=O)NCCC[Si](OC)(OC)OC
inactive: Potency [1] | Potency [2] | Potency [3] | Potency [4]

O=S(=O)(O)c1ccccc1/C=C/c1ccc(-c2ccc(/C=C/c3ccccc3S(=O)(=O)O)cc2)cc1
inactive: Potency [1] | Potency [2] | Potency [3] | Potency [4]

CC(=O)CC(c1ccc([N+](=O)[O-])cc1)c1c(O)c2ccccc2oc1=O (centres undefined)
inactive: Potency [1] | Potency [2] | Potency [3] | Potency [4]

O=C1CCCCCCCCCCC(=O)OCCO1
inactive: Potency [1] | Potency [2] | Potency [3] | Potency [4]

Cc1onc(-c2c(Cl)cccc2Cl)c1C(=O)N[C@@H]1C(=O)N2[C@@H]1SC(C)(C)[C@@H]2C(=O)O
inactive: Potency [1] | Potency [2] | Potency [3] | Potency [4]

O=C1c2ccccc2-c2ccccc21
inactive: Potency [1] | Potency [2] | Potency [3] | Potency [4]

NC(Cc1ccc(Cl)cc1)C(=O)O (centres undefined)
inactive: activity, negative = inhibition [1] 1.17% [at 0.435 µM] | activity change, negative = inhibition [2] 0.0464% [at 0.435 µM] | activity change, negative = inhibition [3] 9.18% [at 0.439 µM] | activity change, negative = inhibition [4] -1.76% [at 0.435 µM]

COc1ccccc1N1CCN(CCCNc2cc(=O)n(C)c(=O)n2C)CC1
inactive: Potency [1] | Potency [2] | Potency [3] | Potency [4]

C1CCCCCCCCCCC1
inactive: activity, negative = inhibition [1] -0.403% [at 23.6 µM] | activity change, negative = inhibition [2] 0.515% [at 23.6 µM] | activity change, negative = inhibition [3] 7.82% [at 23.8 µM] | activity change, negative = inhibition [4] -0.0559% [at 23.6 µM]

CC(=O)SC[C@@H](Cc1ccccc1)C(=O)NCC(=O)OCc1ccccc1
inactive: Potency [1] | Potency [2] | Potency [3] | Potency [4]
